Activity calls are given as the source filed them. How the calls were made is not given here.
experiment: antiviral protection of cells from WNV – synthesized analogs, SAR follow-up (AID 2238); conditions: West Nile virus CPE inhibition in cells; max CPE inhibition: measured here: maximum CPE inhibition observed, at 40 µM, stronger effect = higher value unless noted; series mostly up to 40 µM

SMILES	max CPE inhibition	outcome
O=C(CSc1nc2ccccc2c(=O)n1-c1ccc(Cl)c(Cl)c1)Nc1ccc2c(c1)CCC2	63.1%	–
O=[N+]([O-])c1ccc2c(c1)C(O)N1CCCC1=N2 (centres undefined)	1.83%	inactive
COc1ccc(-c2csc(N(Cc3ccccc3)C(=O)c3ccccc3Cl)n2)cc1	2.87%	inactive
COc1ccc(-c2csc(N(CCCN(C)C)C(=O)c3ccccc3C)n2)cc1	60.8% [measured here: maximum CPE inhibition observed, at 80 µM, stronger effect = higher value]	–
O=C(CSc1nc2ccccc2c(=O)n1-c1ccc(F)cc1F)Nc1ccc(N2CCOCC2)cc1	58% [measured here: maximum CPE inhibition observed, at 80 µM, stronger effect = higher value]	–
O=C(CSc1nc2ccccc2c(=O)n1-c1ccc(F)cc1F)Nc1ccc2c(c1)CCC2	64.8% [measured here: maximum CPE inhibition observed, at 80 µM, stronger effect = higher value]	–
CCOC(=O)C1(Cc2ccccc2C(F)(F)F)CCN(C2CCN(C(C)C)CC2)CC1	59.8%	–
O=c1c2cccc(Cl)c2nc2n1CCC2	1.83%	inactive
Cc1cccc2c1-c1sc(C(=O)NCCCN3CCC(C)CC3)cc1CO2	30.6% [measured here: maximum CPE inhibition observed, at 10 µM, stronger effect = higher value]	–
OC1c2cc(Br)ccc2N=C2CCCN21 (centres undefined)	79.7%	–
CC1CC(C)CN(CCCNC(=O)c2cc3c(s2)-c2ccccc2OC3)C1 (centres undefined)	41.1% [measured here: maximum CPE inhibition observed, at 20 µM, stronger effect = higher value]	–
